Measured values from PubChem BioAssay (NCI).
The panel holds about 83,000 compounds, 20% with a hit somewhere; the sample as a whole holds those more often.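 96-well plates, one dose, 48 hours. Percent growth reported; active if below 10.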 Active and inactive are the calls of the source.

Key:
Assay in all cases: NCI-60 one-dose screen, 48 h (100 = growth as untreated, 0 = no growth, -100 = all killed)
[1] = tested on: DU-145 prostate; details: 10 µM
[2] = tested on: K-562 leukemia; details: 10 µM
[3] = tested on: MALME-3M melanoma; details: 10 µM
[4] = tested on: MDA-MB-231 breast; details: 10 µM
[5] = tested on: RXF 393 renal; details: 10 µM
[6] = tested on: SF-268 CNS; details: 10 µM
[7] = tested on: SF-295 CNS; details: 10 µM
[8] = tested on: SF-539 CNS; details: 10 µM
[9] = tested on: UACC-257 melanoma; details: 10 µM
[10] = tested on: M14 melanoma; details: 10 µM
[11] = tested on: HCT-15 colon; details: 10 µM
[12] = tested on: HT29 colon; details: 10 µM
[13] = tested on: SNB-75 CNS; details: 10 µM
[14] = tested on: SNB-19 CNS; details: 10 µM
[15] = tested on: U251 CNS; details: 10 µM
[16] = tested on: PC-3 prostate; details: 10 µM
[17] = tested on: SK-MEL-5 melanoma; details: 10 µM
[18] = tested on: UACC-62 melanoma; details: 10 µM unless noted
[19] = tested on: LOX IMVI melanoma; details: 10 µM
[20] = tested on: SK-MEL-28 melanoma; details: 10 µM

Measured: growth

O=C1N(C[P+](c2ccccc2)(c2ccccc2)c2ccccc2)CCCN1C[P+](c1ccccc1)(c1ccccc1)c1ccccc1
inactive: [1] 117% | [2] 93.9% | [3] 103% | [4] 90.8% | [5] 113% | [6] 115% | [7] 96.4% | [8] 106% | [9] 101% | [10] 98.2% | [11] 110% | [12] 102% | [13] 88.4% | [14] 98.3% | [15] 95.2% | [16] 92.5% | [17] 106% | [18] 94.7% | [19] 108% | [20] 102%

O=[N+]([O-])c1ccc(Cl)c(S(=O)(=O)O)c1
inactive: [1] 109% | [2] 100% | [3] 120% | [4] 110% | [5] 126% | [6] 105% | [7] 112% | [8] 97.8% | [9] 96.6% | [10] 107% | [11] 96.6% | [12] 138% | [13] 85.8% | [14] 106% | [15] 111% | [16] 108% | [17] 104% | [18] 105% | [19] 102% | [20] 111%

O=C1C=C(O)C(=O)C=C1O
inactive: [1] 119% | [2] 103% | [3] 144% | [4] 104% | [5] 150% | [6] 101% | [7] 115% | [8] 98.7% | [9] 107% | [10] 104% | [11] 107% | [12] 105% | [13] 95.1% | [14] 104% | [15] 104% | [16] 101% | [17] 114% | [18] 102% | [19] 98.9% | [20] 114%

CNS(=O)(=O)c1ccc(Cl)c(Cl)c1
inactive: [1] 111% | [2] 99.5% | [3] 111% | [4] 98.2% | [5] 99.7% | [6] 96.1% | [7] 101% | [8] 91.7% | [9] 124% | [10] 98.5% | [11] 99.9% | [12] 106% | [13] 87.8% | [14] 106% | [15] 99.3% | [16] 113% | [17] 96.7% | [18] 86.6% | [19] 102% | [20] 119%

Cc1ccc(Cl)cc1NC(=O)N(C)CCO
inactive: [1] 131% | [2] 98.5% | [3] 134% | [4] 118% | [5] 112% | [6] 126% | [7] 121% | [8] 91.9% | [9] 110% | [10] 107% | [11] 110% | [12] 133% | [13] 126% | [14] 101% | [15] 102% | [16] 96% | [17] 101% | [18] 109% | [19] 107% | [20] 145%

O=C(Nc1cccc(NC(=O)Nc2cc(C(F)(F)F)ccc2Cl)c1)Nc1cc(C(F)(F)F)ccc1Cl
active: [3] 2.44% | [4] 1.95% | [7] -23.9% | [9] -4.1% | [15] -17.2% | [16] 1.7%
inactive: [1] 30.8% | [2] 16.3% | [5] 32% | [6] 48.5% | [8] 34% | [10] 21.6% | [11] 20.3% | [12] 12.4% | [13] 16.1% | [14] 36.2% | [17] 29.4% | [18] 19.5% | [19] 10.2% | [20] 34.4%

O=C(O)CCC(=O)OC(C1CO1)C(OC(=O)CCC(=O)O)C1CO1 (stereo not given)
inactive: [1] 105% | [2] 103% | [3] 86.9% | [4] 130% | [5] 99.9% | [6] 105% | [7] 92.3% | [8] 95.2% | [9] 85% | [10] 98.9% | [11] 97.9% | [12] 100% | [13] 94.7% | [14] 111% | [15] 95.7% | [16] 96.3% | [17] 98.8% | [18] 111% | [19] 97.1% | [20] 110%

O=C(/C=C\c1ccc(O)cc1)c1ccccc1
inactive: [1] 101% | [2] 99.2% | [3] 82.7% | [4] 92.4% | [5] 110% | [6] 90% | [7] 110% | [8] 92.3% | [9] 98% | [10] 72.8% | [11] 88.5% | [12] 86.8% | [13] 81.4% | [14] 104% | [15] 80.7% | [16] 90.6% | [17] 97.3% | [18] 94.8% | [19] 94.4% | [20] 103%

COc1cc2nn(-c3ccccc3N)nc2cc1OC
inactive: [1] 107% | [2] 99.3% | [3] 103% | [4] 116% | [5] 87% | [6] 100% | [7] 105% | [8] 96.5% | [9] 107% | [10] 107% | [11] 102% | [12] 103% | [13] 72.6% | [14] 99.9% | [15] 91.7% | [16] 97.8% | [17] 98.4% | [18] 103% | [19] 94.7% | [20] 109%

COC(=O)c1cccnc1
inactive: [1] 107% | [2] 113% | [3] 112% | [4] 100% | [5] 105% | [6] 95.4% | [7] 110% | [8] 91.1% | [9] 90.4% | [10] 93.9% | [11] 103% | [12] 101% | [13] 88.2% | [14] 95.3% | [15] 99.4% | [16] 95.2% | [17] 96.4% | [18] 90.8% | [19] 95.6% | [20] 103%

CCOC(=O)C1OC1c1ccccc1 (stereo not given)
inactive: [1] 107% | [2] 103% | [3] 103% | [4] 111% | [5] 112% | [6] 97.5% | [7] 93.2% | [8] 99.4% | [9] 106% | [10] 97.8% | [11] 103% | [12] 112% | [13] 92% | [14] 103% | [15] 98.7% | [16] 98.8% | [17] 99.6% | [18] 101% | [19] 101% | [20] 110%

Cc1cccc(CO)c1
inactive: [1] 98.1% | [2] 97.7% | [3] 104% | [4] 104% | [5] 121% | [6] 95.4% | [7] 100% | [8] 108% | [9] 99.9% | [10] 108% | [11] 105% | [12] 108% | [13] 95.1% | [14] 107% | [15] 94.5% | [16] 104% | [17] 99.7% | [18] 104% | [19] 100% | [20] 109%

CCN=c1cc2sc3cc(NCC)c(C)cc3nc-2cc1C
inactive: [2] 11.8% | [5] 74.7% | [10] 21.4% | [12] 16.7% | [13] 52% | [15] 10.7% | [18] 61.3% | [20] 60.4%
active: [1] -18.9% | [3] -30.9% | [4] 2.51% | [6] -11.3% | [7] -72.4% | [8] -9.62% | [9] 6.74% | [11] 8.95% | [14] 4.67% | [16] 3.93% | [17] -56.9% | [19] 2.17%

Cn1cnc2nc(Cl)nc(Cl)c21
active: [1] -24% | [8] 2.85% | [10] -15.6% | [12] -29.9%
inactive: [2] 25.5% | [3] 55.6% | [4] 20.9% | [5] 30.6% | [6] 22.1% | [7] 16.3% | [9] 60% | [11] 31.7% | [13] 47.9% | [14] 61.4% | [15] 14.2% | [16] 25.1% | [17] 16% | [18] 54.9% | [19] 18.1% | [20] 65.1%

Cc1ccc(O)c(C(=O)c2ccccc2)c1
inactive: [1] 112% | [2] 122% | [3] 130% | [4] 90.6% | [5] 110% | [6] 101% | [7] 106% | [8] 101% | [9] 96.4% | [10] 95.8% | [11] 104% | [12] 104% | [13] 96.6% | [14] 92.2% | [15] 105% | [16] 101% | [17] 105% | [18] 96.6% | [19] 99.3% | [20] 110%

COc1cccc(/C=N/NC(=S)NC2CC3CCC2C3)c1O (stereo not given)
inactive: [1] 56.6% | [2] 39.3% | [3] 35.9% | [4] 55.4% | [5] 51.5% | [6] 63.3% | [7] 15.9% | [8] 69.8% | [9] 73.6% | [10] 55.7% | [11] 26.8% | [12] 93.6% | [14] 72.4% | [15] 42.2% | [16] 64.8% | [17] 67.8% | [18] 67.7% | [19] 44.2% | [20] 67.6%
active: [13] 5.33%
